Results filed as inconclusive are left out. Activity calls are given as the source filed them. Unless noted, calls follow the shape of the dose curve; as a rule, active = well fitted curve in the direction sought with a large enough effect in the repeat runs; inconclusive = weak or mixed curves; inactive = no such curve, though single readings can be large; an effect the other way counts as inactive or inconclusive.
Tests used:
[1] = qHTS assay for small molecules that induce genotoxicity in human embryonic kidney cells expressing luciferase-tagged ATAD5 (AID 651632); also: nearly all actives have a fitted effect of over 15% in size
Method in brief: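 Luminescence read-out: after 16 hr compound exposure at 37C, ATAD5-luciferase HEK293T cells received Amplite, 30 min RT, then CCD imaging. A rise in signal marks genotoxic stress.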

[2] = qHTS assay for small molecule agonists of the p53 signaling pathway - cell viability (AID 651633; calls by dose curve;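 also: p53RE-bla HCT reporter cells with a stable beta-lactamase p53 reporter; series mostly up to about 83 µM; nearly all actives have a fitted effect of over 30% in size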)
Method in brief: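 Viability counter-read: CellTiter-Glo luminescence (30 min, room temperature) in the same p53RE-bla plates. These plates had been exposed to compounds for 16 h at 37 C.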

[3] = qHTS assay for small molecules that induce genotoxicity in human embryonic kidney cells expressing luciferase-tagged ATAD5 - cell viability (AID 651634; calls by dose curve; also: nearly all actives have a fitted effect of over 25% in size)
Method in brief: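 HEK293T ATAD5-luc cells, 2,000/well; compound 15.5 hr, 37C/5% CO2; CellTiter-Fluor 30 min, 37C; fluorescence read.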

[4] = qHTS assay for small molecule disruptors of the mitochondrial membrane potential - cell viability (AID 720634; calls by dose curve;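 also: human HepG2 liver cancer cells; series mostly up to about 83 µM; nearly all actives have a fitted effect of over 20% in size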)
Method in brief: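 Luminescence from CellTiter-Glo (ATP content) gave viability in HepG2 cells, read in the same wells as the MMP dye assay after 1 hr compound exposure at 37 C.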

[5] = qHTS assay for small molecule disruptors of the mitochondrial membrane potential (AID 720635)
Method in brief: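 Mitochondrial membrane potential tracked with Mito-MPS dye, red aggregates (ex 540/em 590 nm) against green monomers (ex 490/em 535 nm). Compound treatment 1 hr at 37C, dye 30 min in HepG2.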

[6] = qHTS assay to test for compound auto fluorescence at 590 nm (red) in HepG2 cells (AID 720674)
Method in brief: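 1 hr compound incubation on HepG2 cells, 37 C, 5% CO2; plate read ex 540 nm / em 590 nm; intensities reported as Rose Bengal sodium equivalents.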

[7] = qHTS assay to test for compound auto fluorescence at 535 nm (green) in HepG2 cells (AID 720675)
[8] = qHTS assay to test for compound auto fluorescence at 460 nm (blue) in HEK293 cells (AID 720678)
Method in brief: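 Auto fluorescence in the blue band was quantified as triamterene equivalency. HEK293 cells were seeded at 2,000/well, dosed after a 4-5 hr attachment, and kept overnight at 37C before the 405/460 nm reading.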

[9] = qHTS assay to test for compound auto fluorescence at 590 nm (red) in HEK293 cells (AID 720679)
Method in brief: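 Autofluorescence equivalency to Rose Bengal sodium, 540/590nm, in HEK293 cells exposed overnight to 23 nL compound per well.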

[10] = qHTS assay to test for compound auto fluorescence at 535 nm (green) in HEK293 cells (AID 720680)
[11] = qHTS assay to test for compound auto fluorescence at 460 nm (blue) in HEK293 cell free culture (AID 720681)
Method in brief: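 Blue fluorescence (Ex 405/Em 460 nm, triamterene-equivalent) was read immediately after pin transfer of compound or DMSO into medium (DMEM, 10% FBS) without cells.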

[12] = qHTS assay to test for compound auto fluorescence at 535 nm (green) in HEK293 cell free culture (AID 720682)
Method in brief: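 Measurement is a direct plate read of green fluorescence (485 nm in, 535 nm out) after compound addition to serum-supplemented DMEM lacking cells, with fluorescein used to express intensities.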

[13] = qHTS assay to test for compound auto fluorescence at 590 nm (red) in HEK293 cell free culture (AID 720683)
Method in brief: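 Red-channel autofluorescence of compounds in culture medium (DMEM, 10% FBS), no cells, measured at 540/590 nm. Rose Bengal sodium is the reference fluorophore for equivalence.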

[14] = qHTS assay to test for compound auto fluorescence at 590 nm (red) in HepG2 cell free culture (AID 720684)
Method in brief: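 No cells present: MEM + 10% FBS only. Compound pinned in, red label read (540/590 nm). Activity = fluorescence equivalent to Rose Bengal sodium.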

[15] = qHTS assay to test for compound auto fluorescence at 460 nm (blue) in HepG2 cell free culture (AID 720685)
Method in brief: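 Cell-free plates of MEM plus 10% FBS received 23 nL compound or DMSO vehicle; blue-channel (405/460 nm) intensity scored against triamterene as reference fluorophore.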

[16] = qHTS assay to test for compound auto fluorescence at 535 nm (green) in HepG2 cell free culture (AID 720686)
[17] = qHTS assay to test for compound auto fluorescence at 460 nm (blue) in HepG2 cells (AID 720687)
Method in brief: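 Blue-channel autofluorescence (Ex/Em 405/460 nm, triamterene-equivalent) was measured after 1 hr compound exposure at 37 C, 5% CO2. Cells were HepG2, plated overnight at 37 C in MEM plus 10% FBS.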

[18] = target: Glucocorticoid receptor (Homo sapiens) (UniProt P04150); test: qHTS assay to identify small molecule agonists of the glucocorticoid receptor (GR) signaling pathway (AID 720691; active = well fitted activation curve with a large enough effect in the signal ratio in the repeat runs, not every such curve was filed as active; the % refers to the signal ratio)
Chain of Glucocorticoid receptor (Homo sapiens) (P04150 whole entry, looked up): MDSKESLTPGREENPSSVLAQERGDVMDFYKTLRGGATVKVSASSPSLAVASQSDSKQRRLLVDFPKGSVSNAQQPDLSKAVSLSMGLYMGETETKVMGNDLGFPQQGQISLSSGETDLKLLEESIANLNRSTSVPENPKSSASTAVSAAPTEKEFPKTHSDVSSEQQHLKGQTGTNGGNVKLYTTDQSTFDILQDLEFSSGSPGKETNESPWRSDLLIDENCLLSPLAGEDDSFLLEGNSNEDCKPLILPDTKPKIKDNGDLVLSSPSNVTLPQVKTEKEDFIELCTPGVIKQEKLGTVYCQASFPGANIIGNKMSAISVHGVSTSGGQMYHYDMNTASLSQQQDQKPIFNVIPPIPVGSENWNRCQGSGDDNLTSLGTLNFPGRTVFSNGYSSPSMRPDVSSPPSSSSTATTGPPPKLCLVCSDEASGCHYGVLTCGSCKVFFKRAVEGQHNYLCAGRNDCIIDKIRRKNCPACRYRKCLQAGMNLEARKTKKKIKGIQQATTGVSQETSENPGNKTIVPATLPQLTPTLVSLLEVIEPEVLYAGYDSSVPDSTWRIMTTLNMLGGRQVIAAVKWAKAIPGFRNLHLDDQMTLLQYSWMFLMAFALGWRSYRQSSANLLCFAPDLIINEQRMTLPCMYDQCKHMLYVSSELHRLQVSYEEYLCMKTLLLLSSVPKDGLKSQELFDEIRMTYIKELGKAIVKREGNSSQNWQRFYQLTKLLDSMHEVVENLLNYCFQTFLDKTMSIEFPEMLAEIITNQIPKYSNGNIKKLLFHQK
Method in brief: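 HeLa GR-bla reporter line; cells pre-incubated 4 h, compound in DMSO 18 h at 37 C; LiveBLAzer B/G FRET substrate 2 h RT; fluorescence intensity read-out.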

[19] = target: Glucocorticoid receptor (Homo sapiens) (UniProt P04150); test: qHTS assay to identify small molecule antagonists of the glucocorticoid receptor (GR) signaling pathway (AID 720692; active = well fitted inhibition curve with a large enough effect in the signal ratio in the repeat runs, not every such curve was filed as active; the % refers to the signal ratio)
Method in brief: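 Read-out: beta-lactamase FRET substrate fluorescence, 2 h at room temperature, in HeLa cells stably carrying a GRE-driven bla reporter. Compounds were co-incubated with 5 nM dexamethasone agonist (final) for 18 h at 37 C.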

Measured: Potency

CC(C)COC(=O)C(C)C
inactive: all assays above

C/C=C1\C(=O)C[C@H]2[C@@H]3CCC4=CC(=O)CC[C@]4(C)[C@H]3CC[C@]12C
not listed: [5] | [18] | [19]
inactive: all other assays above

C=C[Si](OC)(OC)OC
not listed: [7] | [13]
inactive: all other assays above

CC(C)CCCC(C)CCCC(C)CCCCC(C)CCCC(C)CCCC(C)C (stereo not drawn)
not listed: [5] | [19]
inactive: all other assays above

CCCCC=O
inactive: all assays above

CSc1ccc(C=O)cc1
not listed: [7]
inactive: all other assays above

CCN(CC)C(=O)c1ccc(O)c(OC)c1
inactive: all assays above

COc1ccc(COC=O)cc1
not listed: [7]
inactive: all other assays above

C1C2OC2C2C1C1CC2C2OC12 (stereo not drawn)
not listed: [19]
inactive: all other assays above

CC(C)c1cccc(C(C)C)c1N
not listed: [7]
inactive: all other assays above

CC1CCN(CCCC(=O)c2ccc(F)cc2)CC1
inactive: all assays above

Nc1cc(N)cc(C(=O)O)c1
inactive: all assays above

CC(C)(C)N(CCO)CCO
not listed: [7]
inactive: all other assays above

COc1nc(C)nc(N)n1
not listed: [5]
inactive: all other assays above

Reference: PubChem BioAssay (Tox21)
